Experimental data published in PubChem BioAssay (NCATS).
Where “and” joins values, the source holds several entries; their conditions need not be identical. Identical values can stand only once. Records with an inconclusive call do not appear. Values without a mark were called inactive. Calls of active or inactive are those of the source. The call rests on the fitted dose curve; in most records, active means well fitted inhibition curve with a large enough effect; inconclusive means small, poorly fitted or top-dose-only effect; inactive means no such curve, though single readings can be large or run the other way.

Molecular target: Muscarinic acetylcholine receptor M1 (Rattus norvegicus) (UniProt P08482)
Assay: qHTS Assay for Antagonists of Acetylcholine Muscarinic M1 Receptor: Kinetic Measurement of Intracellular Calcium Response (AID 943); further: nearly all actives have a fitted effect of over 75% in size
Conditions: M1-expressing cells, kinetic intracellular calcium fluorescence; series mostly up to 35.3 µM; activity change, negative = inhibition: at the top concentration
From the text: NIH Molecular Libraries Screening Centers Network [MLSCN]
NIH Chemical Genomics Center [NCGC]
Acetylcholine muscarinic M1 receptor is a G-protein coupled receptor (GPCR) coupling to the Gq G protein. It is mainly expressed in brain and functionally related to the learning and memory processes. The agonists of this receptor have the potential for the treatment of Alzheimer's disease and cognitive impairments associated with Schizophrenia. Upon an activation of the M1 receptor, phosholipase C (PLC) is activated to produce inositol 1,4,5-trisphosphate (IP3) and diacyl glycerol (DAG) resulting in increase of intracellular free Ca2+ and activation of protein kinase C (PKC). The increase of intracellular calcium can be measured by the fluorescent calcium dyes, Fluo-3 and Fluo-4, using a fluorescence kinetic plate reader.
We have obtained a M1-CHO cell line transfected with rat acetylcholine M1 receptor and optimized a calcium assay with this cell line for compound screening as a counter-screen assay for other Gq-coupled GPCRs.
NCGC Assay Protocol Summary:
The CHO-M1 (CHO-M1) cell line transfected with the rat acetylcholine muscarinic M1 receptor was obtained from ATCC. The cells were maintained in call culture flasks with F12 Kaighn's media (Invitrogen) supplemented with 10 % FBS, 100 units/ml penicillin, 100 ug/ml streptomycin and 250 ug/ml geneticin (Invitrogen) at 37C, 5 % CO2 in a humidified atmosphere. At 90-95 % confluence, the cells were then detached in 15 ml […] % trypsin by 3 minutes incubation at 37C and centrifuged at 1000 RPM to remove the trypsin solution. The resulting cell pellet was resuspended in the cell freezing media containing 10 % DMSO (Invitrogen) at a density of 4 x 10^7 cells/ml. The aliquots of cells at 0.5 - 1 ml per vial were frozen down slowly at 1 degree C/min using a Cryo 1 degree C freezing container in the presence of isopropanol (Nalgene Nunc, Rochster, NY) overnight in a -80C freezer. The frozen cells were then transferred to liquid nitrogen for the storage up to one year.
The resuspended frozen cells were plated at 3 ul/well with 2000 cells in the black, tissue culture treated, clear bottom 1536-well plates. After overnight incubation at 37C, 5% CO2, 2.5 ul/well no-wash calcium dye (containing Fluo-4, BD Biosciences) were loaded and incubated at 37C, 5 % CO2 for 1 hour followed by a 10 min incubation with 20 nl compound in DMSO solution. The assay plates were then placed onto the kinetic fluorescence plate reader (FDSS-7000, Hamamatsu) for a measurement of the kinetic changes in intracellular free calcium. The basal fluorescence signal was measured for 6 times at 1 Hz followed by an addition of 1 ul of carbachol and continued 4 min measurement. The results were calculated as the maximal signal (peak) divided by the minimal signal (basal).
1536-well assay protocol:
(1) 3 ul/well containing 2000 M1-CHO cells in 1536 tissue culture treated black/clear bottom plate
(3) Add 1ul/well calcium dye (from no-wash calcium dye kit, BD Biosciences) containing […]
(4) Incubate 1 hour at 37C with 5% CO2
(5) Add 20 nl compound diluted in DMSO
(6) Incubate 10 minutes at the room temp
(7) Place the plate in FDSS-7000 instrument (Ex = 480 nm and […])
#- read the assay plate 6 times at 1 Hz for basal signal
#- add 1 ul/well EC80 carbachol (100 nM final)
#- continuously read the assay plate for 4 min at 1 Hz
Keywords: acetylcholine muscarinic M1 receptor, calcium kinetic assay, Fluo-4, high throughput screening, MLSMR, MLSCN, NIH Roadmap, qHTS and NCGC

Sequence of Muscarinic acetylcholine receptor M1 (Rattus norvegicus) (P08482 whole entry, looked up): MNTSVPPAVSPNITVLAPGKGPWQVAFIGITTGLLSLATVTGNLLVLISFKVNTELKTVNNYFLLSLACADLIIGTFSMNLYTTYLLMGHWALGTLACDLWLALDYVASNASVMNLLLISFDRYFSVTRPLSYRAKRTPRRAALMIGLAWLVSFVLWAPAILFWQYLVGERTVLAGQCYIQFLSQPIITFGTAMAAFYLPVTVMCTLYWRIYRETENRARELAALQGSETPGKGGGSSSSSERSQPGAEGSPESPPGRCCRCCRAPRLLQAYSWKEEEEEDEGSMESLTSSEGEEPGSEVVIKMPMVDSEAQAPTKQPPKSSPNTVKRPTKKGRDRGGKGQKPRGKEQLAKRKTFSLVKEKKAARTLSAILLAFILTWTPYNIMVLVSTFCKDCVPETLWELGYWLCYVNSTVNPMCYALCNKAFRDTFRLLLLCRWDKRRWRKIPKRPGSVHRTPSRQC

| SMILES | activity change, negative = inhibition [%] | Potency |
| --- | --- | --- |
| NC(=NCCC[C@H](N)C(=O)O)N[N+](=O)[O-] | -31.9 | – |
| c1ccc(CCCN2CCN(CCOC(c3ccccc3)c3ccccc3)CC2)cc1 | – | 891 nM (active) |
| NCCc1c[nH]c2ccccc12 | -31.5 | – |
| Cn1cnc(CCN)c1 | -44.1 | – |
| CCCN(CCC)[C@@H]1CCc2ccc(O)cc2C1 | – | 5.01 µM (active) and 282 nM (active) |
| CC(=O)NCCc1c[nH]c2ccccc12 | -7.3 | – |
| NCc1cc(=O)[nH]o1 | 160 | – |
| C[C@@H]1O[C@H](C[N+](C)(C)C)C[C@H]1O | 20.8 | – |
| COc1ccc2c(c[n+](C)c3c4cc5c(cc4ccc23)OCO5)c1OC | -17.8 | – |
| CNCCc1c[nH]c2ccc(O)cc12 | -32.1 | – |
| C#CCOC(=O)C1=CCCN(C)C1 | -23.2 | – |
| NC(N)=NOCCC(N)C(=O)O (stereo not given) | -19.4 | – |
| CN[C@@H]1C[C@@H](c2ccc(Cl)c(Cl)c2)c2ccccc21 | – | 2240 nM (active) |
| CNCCc1ccc(O)c(O)c1 | -41.7 | – |
| O=C1CCCN1CC#CCN1CCCC1 | -2.68 | – |
